# Article PMC7862700, “An all-to-all approach to the identification of sequence-specific readers for epigenetic DNA modifications on cytosine”
# Tests used:
# Test in all cases: DAPPL (digital affinity profiling via proximity ligation, sequencing); 10 mM Tris-HCl pH 7.5, 50 mM NaCl, 1 mM DTT, 4% glycerol, room temperature, 30 min; GST-TFs on glutathione beads, 16-mer random dsDNA library, 0.1% formaldehyde crosslink after washing; high values mean tight binding
# Details in all cases: protein: recombinant; tags: N-terminal GST; dsDNA, one strand shown
# [1] = biological target: T1, FEV (Homo sapiens, UniProt Q99581 1-238)
# T1 sequence: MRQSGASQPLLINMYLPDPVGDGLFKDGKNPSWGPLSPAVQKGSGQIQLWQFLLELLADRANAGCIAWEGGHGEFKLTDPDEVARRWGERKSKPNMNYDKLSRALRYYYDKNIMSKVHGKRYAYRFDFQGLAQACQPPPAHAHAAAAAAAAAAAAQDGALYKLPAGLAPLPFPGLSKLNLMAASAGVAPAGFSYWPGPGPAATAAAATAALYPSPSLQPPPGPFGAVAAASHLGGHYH
# Method in brief: (§1)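 Sequencing on an Illumina NextSeq500 followed washing, crosslinking with 0.1% formaldehyde, proximity ligation (BsaI/T4 ligase, 1 h, 37 °C) and PCR amplification of pools that had been incubated for 30 min at room temperature with 200 nmole of a random double-stranded 16-mer DNA library in Tris/NaCl/DTT/glycerol buffer. Each pool held DNA-barcoded human transcription factors, expressed in yeast as GST fusions and captured on glutathione beads, plus a tag-only sample. Binding signal is a hexamer's read frequency for a factor divided by its frequency in the tag-only sample.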
# [2] = biological target: ETV5 (Homo sapiens, UniProt P41161 1-510)
# ETV5, sequence (P41161 whole entry): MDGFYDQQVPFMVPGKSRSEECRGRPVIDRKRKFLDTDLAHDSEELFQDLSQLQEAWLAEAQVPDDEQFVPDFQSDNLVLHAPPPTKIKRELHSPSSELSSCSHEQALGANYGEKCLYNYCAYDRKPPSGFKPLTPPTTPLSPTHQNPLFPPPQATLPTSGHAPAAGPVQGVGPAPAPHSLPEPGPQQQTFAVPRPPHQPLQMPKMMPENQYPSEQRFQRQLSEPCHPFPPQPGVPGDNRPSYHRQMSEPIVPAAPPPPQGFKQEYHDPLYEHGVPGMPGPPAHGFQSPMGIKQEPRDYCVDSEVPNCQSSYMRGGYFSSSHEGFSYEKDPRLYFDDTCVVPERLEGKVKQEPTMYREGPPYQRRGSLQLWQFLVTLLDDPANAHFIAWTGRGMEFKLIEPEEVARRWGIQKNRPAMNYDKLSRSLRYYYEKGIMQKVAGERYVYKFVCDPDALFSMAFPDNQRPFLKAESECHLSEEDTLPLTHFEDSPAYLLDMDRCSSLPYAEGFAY
# Method in brief: as §1
# [3] = biological target: T2, SPIC (Homo sapiens, UniProt Q8N5J4 1-248)
# T2 sequence: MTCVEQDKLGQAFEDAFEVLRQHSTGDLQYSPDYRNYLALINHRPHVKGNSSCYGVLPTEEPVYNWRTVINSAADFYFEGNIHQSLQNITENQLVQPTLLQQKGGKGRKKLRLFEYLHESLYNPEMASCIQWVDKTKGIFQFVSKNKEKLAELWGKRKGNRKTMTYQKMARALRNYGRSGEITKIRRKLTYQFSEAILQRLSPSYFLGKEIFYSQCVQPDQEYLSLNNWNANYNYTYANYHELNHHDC
# Method in brief: as §1
# [4] = biological target: ELF4 (Homo sapiens, UniProt Q99607 1-663)
# ELF4, sequence (Q99607 whole entry): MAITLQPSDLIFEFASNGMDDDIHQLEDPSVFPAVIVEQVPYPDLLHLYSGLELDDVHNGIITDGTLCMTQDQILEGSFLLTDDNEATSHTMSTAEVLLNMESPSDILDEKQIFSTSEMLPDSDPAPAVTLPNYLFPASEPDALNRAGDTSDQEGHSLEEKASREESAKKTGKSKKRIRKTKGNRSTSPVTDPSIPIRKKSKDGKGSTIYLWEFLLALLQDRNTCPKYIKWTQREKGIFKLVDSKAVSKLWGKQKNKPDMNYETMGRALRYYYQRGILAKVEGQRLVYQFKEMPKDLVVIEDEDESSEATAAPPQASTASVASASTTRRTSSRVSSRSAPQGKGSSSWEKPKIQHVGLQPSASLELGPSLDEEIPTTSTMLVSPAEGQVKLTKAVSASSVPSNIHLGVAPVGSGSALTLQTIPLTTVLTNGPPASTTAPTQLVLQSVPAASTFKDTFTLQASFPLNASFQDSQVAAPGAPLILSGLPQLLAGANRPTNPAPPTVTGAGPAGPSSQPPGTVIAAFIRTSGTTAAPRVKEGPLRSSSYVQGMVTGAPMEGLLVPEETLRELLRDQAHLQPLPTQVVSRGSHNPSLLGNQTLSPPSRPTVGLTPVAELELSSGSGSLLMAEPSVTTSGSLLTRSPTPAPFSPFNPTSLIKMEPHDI
# Method in brief: as §1
# [5] = biological target: T3, ELK4 (Homo sapiens, UniProt P28324-2 1-405)
# T3 sequence: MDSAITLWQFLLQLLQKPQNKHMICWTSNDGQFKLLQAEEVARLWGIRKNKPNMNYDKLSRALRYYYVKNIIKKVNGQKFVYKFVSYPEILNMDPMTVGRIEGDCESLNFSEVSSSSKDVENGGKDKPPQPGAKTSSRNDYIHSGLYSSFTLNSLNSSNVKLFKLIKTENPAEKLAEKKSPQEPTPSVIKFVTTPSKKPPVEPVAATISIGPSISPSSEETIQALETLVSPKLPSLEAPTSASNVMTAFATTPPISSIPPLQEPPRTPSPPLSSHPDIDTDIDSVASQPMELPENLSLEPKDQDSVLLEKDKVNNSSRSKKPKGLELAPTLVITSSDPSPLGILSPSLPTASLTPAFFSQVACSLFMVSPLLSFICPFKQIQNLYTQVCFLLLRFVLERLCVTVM
# Method in brief: as §1
# [6] = biological target: T4, ETV2 (Homo sapiens, UniProt O00321 1-342)
# T4 sequence: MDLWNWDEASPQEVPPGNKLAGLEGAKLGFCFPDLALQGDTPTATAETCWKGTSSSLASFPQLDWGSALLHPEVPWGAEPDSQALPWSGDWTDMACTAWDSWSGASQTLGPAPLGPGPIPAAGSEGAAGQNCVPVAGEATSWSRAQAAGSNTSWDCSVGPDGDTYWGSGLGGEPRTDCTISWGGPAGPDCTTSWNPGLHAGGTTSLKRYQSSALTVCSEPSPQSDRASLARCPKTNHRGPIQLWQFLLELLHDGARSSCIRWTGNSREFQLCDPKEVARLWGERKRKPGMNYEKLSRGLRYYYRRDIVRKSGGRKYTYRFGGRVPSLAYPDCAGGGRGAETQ
# Method in brief: as §1
# [7] = biological target: T5, ELF3 (Homo sapiens, UniProt P78545 1-371)
# T5 sequence: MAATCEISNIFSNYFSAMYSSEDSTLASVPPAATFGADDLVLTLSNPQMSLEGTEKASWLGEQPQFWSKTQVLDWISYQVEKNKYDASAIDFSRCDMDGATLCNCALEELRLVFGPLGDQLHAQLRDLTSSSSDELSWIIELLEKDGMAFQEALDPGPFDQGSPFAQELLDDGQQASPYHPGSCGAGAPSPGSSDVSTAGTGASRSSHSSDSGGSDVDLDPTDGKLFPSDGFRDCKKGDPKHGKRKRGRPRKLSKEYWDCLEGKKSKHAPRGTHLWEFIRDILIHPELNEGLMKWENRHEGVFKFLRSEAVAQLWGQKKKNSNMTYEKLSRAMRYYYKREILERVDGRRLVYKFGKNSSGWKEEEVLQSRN
# Method in brief: as §1
# [8] = biological target: CRX (Homo sapiens, UniProt O43186 1-299)
# CRX, sequence (O43186 whole entry): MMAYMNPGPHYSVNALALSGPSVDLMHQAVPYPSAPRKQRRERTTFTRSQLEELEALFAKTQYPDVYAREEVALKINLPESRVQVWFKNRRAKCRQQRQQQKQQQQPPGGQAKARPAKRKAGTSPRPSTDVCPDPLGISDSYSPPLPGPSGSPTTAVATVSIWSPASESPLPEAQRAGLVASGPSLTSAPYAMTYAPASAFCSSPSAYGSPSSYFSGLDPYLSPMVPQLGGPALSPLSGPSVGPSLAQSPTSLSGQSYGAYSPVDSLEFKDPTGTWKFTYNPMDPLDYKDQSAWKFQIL
# Method in brief: as §1
# [9] = biological target: ETV1 (Homo sapiens, UniProt P50549 1-477)
# ETV1, sequence (P50549 whole entry): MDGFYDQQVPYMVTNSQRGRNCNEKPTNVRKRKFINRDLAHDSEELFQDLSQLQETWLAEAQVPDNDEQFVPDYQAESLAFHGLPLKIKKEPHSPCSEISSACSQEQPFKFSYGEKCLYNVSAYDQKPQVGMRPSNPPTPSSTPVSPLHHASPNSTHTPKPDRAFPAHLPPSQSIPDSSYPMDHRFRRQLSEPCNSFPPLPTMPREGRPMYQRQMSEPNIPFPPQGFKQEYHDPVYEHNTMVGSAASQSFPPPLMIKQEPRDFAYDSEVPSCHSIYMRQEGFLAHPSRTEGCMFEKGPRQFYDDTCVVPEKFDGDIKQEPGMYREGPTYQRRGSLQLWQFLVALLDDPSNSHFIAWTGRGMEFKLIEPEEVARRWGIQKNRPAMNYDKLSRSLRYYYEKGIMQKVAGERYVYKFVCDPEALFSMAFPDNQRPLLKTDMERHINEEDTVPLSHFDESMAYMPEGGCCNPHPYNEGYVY
# Method in brief: as §1
# [10] = biological target: T6, ERF (Homo sapiens, UniProt P50548 1-548)
# T6 sequence: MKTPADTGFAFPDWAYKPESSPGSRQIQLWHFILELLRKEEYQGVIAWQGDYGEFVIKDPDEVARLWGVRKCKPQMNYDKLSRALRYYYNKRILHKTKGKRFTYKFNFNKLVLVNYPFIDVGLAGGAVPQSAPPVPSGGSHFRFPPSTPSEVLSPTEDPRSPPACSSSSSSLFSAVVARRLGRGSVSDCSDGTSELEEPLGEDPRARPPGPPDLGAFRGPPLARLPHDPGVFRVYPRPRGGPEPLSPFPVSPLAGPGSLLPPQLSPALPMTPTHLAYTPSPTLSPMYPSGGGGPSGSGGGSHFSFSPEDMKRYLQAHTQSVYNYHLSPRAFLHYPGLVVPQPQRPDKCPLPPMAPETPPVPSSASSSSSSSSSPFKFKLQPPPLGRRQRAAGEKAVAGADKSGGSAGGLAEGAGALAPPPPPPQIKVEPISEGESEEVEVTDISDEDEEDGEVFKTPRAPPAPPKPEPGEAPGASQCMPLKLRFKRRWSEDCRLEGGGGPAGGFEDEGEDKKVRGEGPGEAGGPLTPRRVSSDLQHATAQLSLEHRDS
# Method in brief: as §1
# [11] = biological target: T7, ETV3L (Homo sapiens, UniProt Q6ZN32 1-361)
# T7 sequence: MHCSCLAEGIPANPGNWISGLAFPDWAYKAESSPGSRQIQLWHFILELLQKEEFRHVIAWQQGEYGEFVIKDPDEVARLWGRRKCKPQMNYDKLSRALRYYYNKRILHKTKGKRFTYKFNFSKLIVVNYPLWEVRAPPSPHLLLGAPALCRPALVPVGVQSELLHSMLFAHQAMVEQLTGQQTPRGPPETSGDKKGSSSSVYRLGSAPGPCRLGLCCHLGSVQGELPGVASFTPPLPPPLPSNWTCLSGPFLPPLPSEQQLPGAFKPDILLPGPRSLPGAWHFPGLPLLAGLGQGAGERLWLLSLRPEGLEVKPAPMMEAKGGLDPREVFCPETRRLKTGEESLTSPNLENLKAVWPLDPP
# Method in brief: as §1
# [12] = biological target: T8, ETS2 (Homo sapiens, UniProt P15036 1-469)
# T8 sequence: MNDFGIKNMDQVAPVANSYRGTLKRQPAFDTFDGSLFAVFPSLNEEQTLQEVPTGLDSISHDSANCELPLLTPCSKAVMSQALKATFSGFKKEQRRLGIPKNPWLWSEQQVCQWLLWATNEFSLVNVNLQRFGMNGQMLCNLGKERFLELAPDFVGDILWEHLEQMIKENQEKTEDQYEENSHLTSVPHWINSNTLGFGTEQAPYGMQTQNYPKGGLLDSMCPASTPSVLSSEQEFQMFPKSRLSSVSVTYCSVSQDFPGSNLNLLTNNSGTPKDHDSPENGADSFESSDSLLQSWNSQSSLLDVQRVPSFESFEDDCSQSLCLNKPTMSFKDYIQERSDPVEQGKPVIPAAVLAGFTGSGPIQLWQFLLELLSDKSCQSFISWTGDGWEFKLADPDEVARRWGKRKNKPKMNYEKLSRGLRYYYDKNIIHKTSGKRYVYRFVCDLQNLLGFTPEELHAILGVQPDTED
# Method in brief: as §1
# [13] = biological target: T9, SPDEF (Homo sapiens, UniProt O95238 1-335)
# T9 sequence: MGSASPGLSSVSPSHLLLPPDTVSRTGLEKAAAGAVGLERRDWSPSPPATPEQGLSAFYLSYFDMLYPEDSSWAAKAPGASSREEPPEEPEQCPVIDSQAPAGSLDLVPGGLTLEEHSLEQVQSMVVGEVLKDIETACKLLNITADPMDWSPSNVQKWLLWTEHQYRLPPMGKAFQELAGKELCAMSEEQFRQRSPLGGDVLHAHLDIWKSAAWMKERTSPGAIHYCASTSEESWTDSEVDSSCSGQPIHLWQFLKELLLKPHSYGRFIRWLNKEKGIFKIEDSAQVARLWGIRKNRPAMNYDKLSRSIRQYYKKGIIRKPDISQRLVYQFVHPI
# Method in brief: as §1
# [14] = biological target: T10, ETV7 (Homo sapiens, UniProt Q9Y603 1-341)
# T10 sequence: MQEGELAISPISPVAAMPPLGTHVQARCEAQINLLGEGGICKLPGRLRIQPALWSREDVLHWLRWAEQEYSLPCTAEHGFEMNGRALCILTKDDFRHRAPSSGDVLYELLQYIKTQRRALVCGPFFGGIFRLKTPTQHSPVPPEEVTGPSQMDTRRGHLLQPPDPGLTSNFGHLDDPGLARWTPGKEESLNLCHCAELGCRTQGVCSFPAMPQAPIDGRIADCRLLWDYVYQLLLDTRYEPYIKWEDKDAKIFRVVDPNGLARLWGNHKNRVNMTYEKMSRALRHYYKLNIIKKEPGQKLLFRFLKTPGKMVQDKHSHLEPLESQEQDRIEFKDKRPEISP
# Method in brief: as §1
# [15] = biological target: T11, ELF5 (Homo sapiens, UniProt Q9UKW6-2 1-255)
# T11 sequence: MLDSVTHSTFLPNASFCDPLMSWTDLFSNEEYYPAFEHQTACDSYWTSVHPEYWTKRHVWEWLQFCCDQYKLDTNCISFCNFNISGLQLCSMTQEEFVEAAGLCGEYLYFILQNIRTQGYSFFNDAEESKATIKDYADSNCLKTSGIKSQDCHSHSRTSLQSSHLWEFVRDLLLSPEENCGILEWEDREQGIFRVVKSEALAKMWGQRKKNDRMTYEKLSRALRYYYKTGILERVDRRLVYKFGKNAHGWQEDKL
# Method in brief: as §1
# [16] = biological target: ETV6 (Homo sapiens, UniProt P41212 1-452)
# ETV6, sequence (P41212 whole entry): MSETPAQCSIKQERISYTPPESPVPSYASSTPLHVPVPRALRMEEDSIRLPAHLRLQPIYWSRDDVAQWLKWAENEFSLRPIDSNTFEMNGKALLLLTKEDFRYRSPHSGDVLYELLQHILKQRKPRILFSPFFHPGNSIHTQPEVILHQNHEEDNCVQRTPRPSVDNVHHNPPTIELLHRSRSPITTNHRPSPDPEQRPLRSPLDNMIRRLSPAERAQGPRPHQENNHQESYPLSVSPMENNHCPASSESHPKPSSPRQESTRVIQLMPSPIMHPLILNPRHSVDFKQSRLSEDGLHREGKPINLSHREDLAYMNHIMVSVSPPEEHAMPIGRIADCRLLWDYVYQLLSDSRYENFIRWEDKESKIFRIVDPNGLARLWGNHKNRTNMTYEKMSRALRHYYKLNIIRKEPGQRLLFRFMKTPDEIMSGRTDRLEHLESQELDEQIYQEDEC
# Method in brief: as §1
sequence,measurement,setting,value
GTAATG,binding signal,[1],"1.03 fold enrichment (6-mer frequency, TF over GST control)"
same,binding signal,[2],"1.09 fold enrichment (6-mer frequency, TF over GST control)"
same,binding signal,[3],"1.02 fold enrichment (6-mer frequency, TF over GST control)"
same,binding signal,[4],"1.08 fold enrichment (6-mer frequency, TF over GST control)"
same,binding signal,[5],"1.09 fold enrichment (6-mer frequency, TF over GST control)"
same,binding signal,[6],"1.04 fold enrichment (6-mer frequency, TF over GST control)"
same,binding signal,[7],"1.14 fold enrichment (6-mer frequency, TF over GST control)"
same,binding signal,[8],"1 fold enrichment (6-mer frequency, TF over GST control)"
same,binding signal,[9],"1.22 fold enrichment (6-mer frequency, TF over GST control)"
same,binding signal,[10],"1.12 fold enrichment (6-mer frequency, TF over GST control)"
same,binding signal,[11],"1.11 fold enrichment (6-mer frequency, TF over GST control)"
same,binding signal,[12],"1.07 fold enrichment (6-mer frequency, TF over GST control)"
same,binding signal,[13],"1.15 fold enrichment (6-mer frequency, TF over GST control)"
same,binding signal,[14],"1.05 fold enrichment (6-mer frequency, TF over GST control)"
same,binding signal,[15],"1.1 fold enrichment (6-mer frequency, TF over GST control)"
same,binding signal,[16],"1.03 fold enrichment (6-mer frequency, TF over GST control)"
